The results in this text go back to PubChem BioAssay AID602281 (The Scripps Research Institute Molecular Screening Center, 2012).

Screen size: about 360,000 compounds; about 2,900 (0.81%) were called active.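 Rule for the calls: active = inhibition above the mean inhibition across every tested compound plus 3 SD (cut at about 22% in these data); inactive = the rest.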 This excerpt belongs to a sample that is enriched for actives.

The target of the experiment is Perilipin-5 (Homo sapiens) + 1-acylglycerol-3-phosphate O-acyltransferase ABHD5 (Homo sapiens) (UniProt Q00G26+Q8WTS1). As to the kind of experiment: blockers of ABHD5 binding to perilipin-5 – cell lysate, split luciferase complementation, luminescence, primary screen (AID 602281).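 Note: 0% = DMSO only wells and the 100% control is not disclosed.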 The conditions noted are these: Split G. princeps luciferase complementation, 4 h, at 4 µM, hits give high values.
Perilipin-5 (Homo sapiens) + 1-acylglycerol-3-phosphate O-acyltransferase ABHD5 (Homo sapiens), sequence (Q00G26 whole entry, looked up): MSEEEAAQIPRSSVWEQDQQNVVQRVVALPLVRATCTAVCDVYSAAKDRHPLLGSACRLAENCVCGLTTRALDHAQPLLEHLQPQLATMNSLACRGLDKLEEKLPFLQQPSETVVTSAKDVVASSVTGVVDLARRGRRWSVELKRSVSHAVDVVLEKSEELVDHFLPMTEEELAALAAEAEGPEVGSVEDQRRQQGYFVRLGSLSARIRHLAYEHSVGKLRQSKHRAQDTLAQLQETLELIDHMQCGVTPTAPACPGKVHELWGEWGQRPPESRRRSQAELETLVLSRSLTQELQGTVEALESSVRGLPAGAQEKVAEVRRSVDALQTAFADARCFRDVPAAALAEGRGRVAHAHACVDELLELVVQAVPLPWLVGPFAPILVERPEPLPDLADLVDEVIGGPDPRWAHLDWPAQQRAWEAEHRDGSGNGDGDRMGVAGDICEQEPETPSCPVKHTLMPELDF
Perilipin-5 (Homo sapiens) + 1-acylglycerol-3-phosphate O-acyltransferase ABHD5 (Homo sapiens), sequence (Q8WTS1 whole entry, looked up): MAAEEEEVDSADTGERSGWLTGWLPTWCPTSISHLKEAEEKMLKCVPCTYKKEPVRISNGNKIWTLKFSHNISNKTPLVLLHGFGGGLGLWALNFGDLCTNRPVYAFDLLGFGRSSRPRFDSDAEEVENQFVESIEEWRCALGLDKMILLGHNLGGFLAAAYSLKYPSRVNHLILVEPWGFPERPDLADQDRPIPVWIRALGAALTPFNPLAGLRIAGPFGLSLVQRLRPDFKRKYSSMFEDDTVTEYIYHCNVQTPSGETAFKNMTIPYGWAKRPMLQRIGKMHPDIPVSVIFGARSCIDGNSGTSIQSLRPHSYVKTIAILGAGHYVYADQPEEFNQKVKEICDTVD
As for `Cc1cccc(N2C(=O)NC(=O)/C(=C\c3cnn(-c4ccccc4)c3)C2=O)c1`, the inhibition (in general, the change of the read-out against control, counted positive when it falls) was 55.1% (active).

As to `C=CCN1C(=O)NC(=O)/C(=C/c2ccc(OCC(=O)Nc3ccc(C)cc3)cc2)C1=O`, the inhibition was 15.7% (inactive).

Take `CCC(=O)CC(c1ccc([N+](=O)[O-])cc1)c1c(O)c2ccccc2oc1=O` (stereo not given): the inhibition is 5.29% (inactive).

For the compound `O=C(COC(=O)c1ccccc1)Nc1ccc(Cl)cc1C(=O)c1ccccc1`, the inhibition was 7.59% (inactive).

For `Cc1ccc(S(=O)(=O)N(C)c2ccc(C(=O)NCC3(N(C)C)CCCCC3)cc2)cc1`, the inhibition is 0.68% (inactive).

In the case of `O=c1[nH]c(=O)n(CCc2ccc(F)cc2)c(O)c1/C=N/N1CCCCC1`, the inhibition was -2.89% (inactive).

Consider `COc1ccc(CN2C(=O)NC(=O)/C(=C\c3ccc(OC)c(OC)c3OC)C2=O)cc1`, for which the inhibition is 23.3% (active).

Take `Cc1ccc(N2C(=O)NC(=O)C(CCc3ccncc3)(Cc3cccc(Cl)c3Cl)C2=O)cc1` (stereo not given): the inhibition was -2.62% (inactive).

For the compound `COc1ccc(N=Cc2c(O)n(C)c(=O)[nH]c2=O)cc1`, the inhibition is -7.01% (inactive).

Consider `N#Cc1ccc(Cn2cc(C(=O)c3ccco3)c3ccccc32)cc1`, for which the inhibition was 5.75% (inactive).

As for `Cc1ccc(Cn2c(C)c3cnn(CC(=O)N4CCC5(CC4)OCCO5)c(=O)c3c2C)cc1`, the inhibition was 9.7% (inactive).

For `Cc1ccc(C)c(NC2=NCCCS2)c1`, the inhibition was 7.47% (inactive).

On to `CCOC(=O)[C@]12Cc3cc(OC)ccc3[C@H]1N(C(C)C)C(=O)c1ccccc12`, for which the inhibition is 14.9% (inactive).

For `CC(C)N(CC#CCC1(O)c2ccccc2-c2ccccc21)C(C)C`, the inhibition was 3.81% (inactive).

On to `CCOC(=O)CNC(=O)N1Cc2cc(N3CCCCC3)ccc2-n2nncc2C1`, for which the inhibition was 5.92% (inactive).

Take `CCc1nnc(NS(=O)(=O)c2ccc(N=Cc3c(O)n(-c4ccccc4)c(=O)[nH]c3=O)cc2)s1`: the inhibition was 24.9% (active).

Consider `COc1ccccc1N1CCN(C(CNC(=O)Oc2ccccc2)c2cccnc2)CC1` (stereo not given), for which the inhibition was 0.85% (inactive).

On to `CCc1cccc2c(C#N)cn(CC(=O)N3CCOCC3)c12`, for which the inhibition was 1.5% (inactive).

Turning to `CN(C)CC1Oc2ccccc2OC1(O)c1ccccc1` (stereo not given), the inhibition was 46.5% (active).

As for `C=CCN1C(=O)C2(C(C(=O)OCC)=C(N)Oc3c2c(=O)oc2ccccc32)c2ccccc21` (stereo not given), the inhibition is -7.25% (inactive).

Take `CCOC(=O)[C@]12Cc3ccccc3[C@H]1N(C1CCCCC1)C(=O)c1cc(OC)ccc12`: the inhibition was 39.6% (active).

With `CCN1CC2C3CCC(C)(O3)C2C1` (stereo not given), the inhibition is 4.06% (inactive).

In the case of `CC1CCC(N(C)C2CCN(C)CC2)CC1` (stereo not given), the inhibition is -5.21% (inactive).

Consider `Cc1ccc(-c2cc(C(=O)N3CCC4(CC3)OCCO4)no2)cc1`, for which the inhibition is -2.79% (inactive).

Consider `O=c1[nH]c(=O)n(-c2ccc(F)cc2)c(O)c1C=NCCN1CCCCC1`, for which the inhibition is -4.1% (inactive).
